Values joined by “and” are separate entries in the source; they are usually repeats but may differ in a detail not shown here. Equal entries are not always repeated. Screen size: about 5,500 compounds; about 2,000 (36%) were called active. Not shown: some 18% with an inconclusive outcome. Rule as the data show it: active = normalized growth mostly below about 0.91 (no sharp cut-off); inconclusive = no clear call, values can overlap the other calls; inactive = mostly above about 0.92. The list shows a part of the results.
Experiment: chemical genetic growth profiling, strain panel (AID 1159580);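 also: tested at 20 µM; growth read once vehicle control cultures reached saturation at 30 °C; 1 = growth at the plate median or of vehicle wells; lower values mean less growth of the strain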
Conditions: S. cerevisiae deletion strains, growth OD

Measured: normalized growth

CC(C)c1ccc2c(c1O)CC[C@H]1C3=C(CC[C@]21C)C(=O)OC3
0.646 (active) and 0.956 (inactive): locus YJL095W, strain BCK1, stronger effect = lower value
0.661 (active) and 0.918 (inactive): locus YHR030C, strain SLT2, stronger effect = lower value
inactive: locus YAL021C, strain ccr4, stronger effect = lower value 0.999 | locus YAL026C, strain drs2, stronger effect = lower value 0.946 | locus YAL030W, strain snc1, stronger effect = lower value 0.969 | locus YBL061C, strain skt5, stronger effect = lower value 0.962 | locus YBR009C, strain hhf1, stronger effect = lower value 0.96 | locus YBR021W, strain FUR4, stronger effect = lower value 0.903 | locus YBR023C, strain chs3, stronger effect = lower value 0.957 | locus YBR171W, strain sec66, stronger effect = lower value 0.935 | locus YBR229C, strain ROT2, stronger effect = lower value 0.97 | locus YBR231C, strain swc5, stronger effect = lower value 0.957 | locus YBR279W, strain paf1, stronger effect = lower value 0.979 | locus YCL011C, strain gbp2, stronger effect = lower value 0.933 | locus YCL016C, strain dcc1, stronger effect = lower value 0.973 | locus YCL029C, strain bik1, stronger effect = lower value 0.912 | locus YCL061C, strain MRC1, stronger effect = lower value 0.925 | locus YCL069W, strain vba3, stronger effect = lower value 0.95 | locus YCR088W, strain abp1, stronger effect = lower value 0.933 | locus YDL005C, strain med2, stronger effect = lower value 0.961 | locus YDL035C, strain GPR1, stronger effect = lower value 0.943 | locus YDL040C, strain nat1, stronger effect = lower value 0.965 | locus YDL101C, strain DUN1, stronger effect = lower value 0.943 | locus YDL185W, strain tfp1, stronger effect = lower value 0.988 | locus YDR001C, strain nth1, stronger effect = lower value 0.935 | locus YDR069C, strain doa4, stronger effect = lower value 0.996 | locus YDR101C, strain arx1, stronger effect = lower value 0.968 | locus YDR150W, strain NUM1, stronger effect = lower value 0.959 | locus YDR159W, strain sac3, stronger effect = lower value 1 | locus YDR195W, strain ref2 1.01 | locus YDR297W, strain sur2, stronger effect = lower value 0.966 | locus YDR334W, strain swr1, stronger effect = lower value 0.956 | locus YDR335W, strain msn5, stronger effect = lower value 0.973 | locus YDR388W, stronger effect = lower value 0.99 | locus YEL003W, strain gim4, stronger effect = lower value 0.936 | locus YEL037C, strain rad23, stronger effect = lower value 0.941 | locus YEL061C, strain CIN8 (second series), stronger effect = lower value 0.939 | locus YER015W, strain faa2, stronger effect = lower value 0.961 | locus YER016W, strain bim1, stronger effect = lower value 0.976 | locus YER110C, stronger effect = lower value 0.943 | locus YER111C, strain swi4, stronger effect = lower value 0.946 | locus YFR010W, strain ubp6, stronger effect = lower value 0.952 | locus YGL078C, strain dbp3, stronger effect = lower value 0.962 | locus YGL167C, strain pmr1, stronger effect = lower value 0.967 | locus YGL173C, strain kem1, stronger effect = lower value 0.971 | locus YGL227W, strain vid30, stronger effect = lower value 0.945 | locus YGL240W, strain doc1, stronger effect = lower value 0.953 | locus YGL253W, strain hxk2, stronger effect = lower value 0.987 | locus YGR135W, strain pre9, stronger effect = lower value 0.953 | locus YGR252W, strain gcn5, stronger effect = lower value 0.916 | locus YHR013C, strain ard1, stronger effect = lower value 1.02 | locus YHR027C, strain rpn1, stronger effect = lower value 0.994 | locus YHR079C, strain IRE1 (second series), stronger effect = lower value 0.959 | locus YHR079C, strain IRE1, stronger effect = lower value 0.927 | locus YHR094C, strain hxt1, stronger effect = lower value 0.971 | locus YHR200W, strain rpn10, stronger effect = lower value 0.957 | locus YIL073C, strain SPO22, stronger effect = lower value 0.844 | locus YIL125W, strain kgd1, stronger effect = lower value 0.954 | locus YIR030C, strain dcg1, stronger effect = lower value 0.965 | locus YJL092W, strain hpr5, stronger effect = lower value 0.941 | locus YJL095W, strain BCK1 (second series), stronger effect = lower value 0.97 | locus YJL115W, strain asf1, stronger effect = lower value 0.956 | locus YJL134W, strain LCB3, stronger effect = lower value 0.975 | locus YJL154C, strain vps35, stronger effect = lower value 0.95 | locus YJL164C, strain tpk1, stronger effect = lower value 0.953 | locus YJL166W, strain qcr8, stronger effect = lower value 0.987 | locus YJL168C, strain set2, stronger effect = lower value 0.989 | locus YJL187C, strain SWE1, stronger effect = lower value 0.985 | locus YJR043C, strain POL32, stronger effect = lower value 0.865 | locus YJR066W, strain TOR1, stronger effect = lower value 0.898 | locus YKL009W, strain mrt4, stronger effect = lower value 0.935 | locus YKL068W, stronger effect = lower value 0.946 | locus YKL160W, strain elf1, stronger effect = lower value 0.956 | locus YKR026C, strain gcn3, stronger effect = lower value 0.931 | locus YKR091W, strain srl3, stronger effect = lower value 0.967 | locus YLL001W, strain dnm1, stronger effect = lower value 0.967 | locus YLL026W, stronger effect = lower value 0.962 | locus YLL041C, strain sdh2, stronger effect = lower value 0.97 | locus YLR027C, strain aat2, stronger effect = lower value 0.964 | locus YLR058C, strain SHM2, stronger effect = lower value 0.911 | locus YLR102C, strain apc9, stronger effect = lower value 0.954 | locus YLR113W, strain HOG1, stronger effect = lower value 0.909 | locus YLR221C, strain rsa3, stronger effect = lower value 0.96 | locus YLR258W, strain gsy2, stronger effect = lower value 0.951 | locus YLR262C, strain YPT6, stronger effect = lower value 0.667 | locus YLR268W, strain sec22, stronger effect = lower value 0.923 | locus YLR342W, strain FKS1, stronger effect = lower value 0.987 | locus YLR357W, strain rsc2, stronger effect = lower value 0.991 | locus YLR370C, strain arc18, stronger effect = lower value 0.965 | locus YLR384C, strain iki3, stronger effect = lower value 0.967 | locus YML016C, strain PPZ1, stronger effect = lower value 0.969 | locus YML032C, strain rad52, stronger effect = lower value 0.912 | locus YML120C, strain ndi1, stronger effect = lower value 0.968 | locus YML124C, strain tub3, stronger effect = lower value 0.988 | locus YMR058W, strain fet3, stronger effect = lower value 0.961 | locus YMR078C, strain ctf18, stronger effect = lower value 0.923 | locus YMR125W, strain sto1, stronger effect = lower value 0.949 | locus YMR129W, stronger effect = lower value 0.96 | locus YMR205C, strain PFK2, stronger effect = lower value 0.88 | locus YMR223W, strain ubp8, stronger effect = lower value 0.91 | locus YMR231W, strain pep5, stronger effect = lower value 0.975 | locus YMR263W, strain SAP30, stronger effect = lower value 0.896 | locus YNL067W, strain RPL9B, stronger effect = lower value 0.932 | locus YNL183C, strain NPR1, stronger effect = lower value 0.924 | locus YNL209W, strain ssb2, stronger effect = lower value 0.972 | locus YNL248C, strain rpa49, stronger effect = lower value 0.957 | locus YNL250W, strain rad50, stronger effect = lower value 0.971 | locus YNL271C, strain bni1, stronger effect = lower value 0.992 | locus YNL298W, strain CLA4, stronger effect = lower value 0.957 | locus YNL322C, strain KRE1 (second series), stronger effect = lower value 0.973 | locus YNR049C, strain mso1, stronger effect = lower value 0.976 | locus YNR052C, strain pop2, stronger effect = lower value 0.953 | locus YOL012C, strain htz1 0.499 | locus YOL147C, strain pex11, stronger effect = lower value 0.933 | locus YOR001W, strain rrp6, stronger effect = lower value 0.985 | locus YOR061W, strain CKA2, stronger effect = lower value 0.964 | locus YOR069W, strain VPS5, stronger effect = lower value 0.944 | locus YOR070C, strain gyp1, stronger effect = lower value 0.956 | locus YOR080W, strain dia2, stronger effect = lower value 0.986 | locus YOR083W, strain WHI5, stronger effect = lower value 0.966 | locus YOR106W, strain vam3, stronger effect = lower value 0.999 | locus YOR136W, strain idh2, stronger effect = lower value 0.929 | locus YOR144C, strain elg1, stronger effect = lower value 0.958 | locus YOR231W, strain MKK1, stronger effect = lower value 0.942 | locus YOR265W, strain rbl2, stronger effect = lower value 0.963 | locus YOR270C, strain vph1, stronger effect = lower value 0.794 | locus YOR290C, strain snf2, stronger effect = lower value 0.909 | locus YOR316C, strain cot1, stronger effect = lower value 0.968 | locus YPL051W, strain arl3, stronger effect = lower value 0.932 | locus YPL078C, strain atp4, stronger effect = lower value 0.934 | locus YPL106C, strain sse1, stronger effect = lower value 0.965 | locus YPL240C, strain hsp82, stronger effect = lower value 0.971 | locus YPL256C, strain CLN2, stronger effect = lower value 0.876 | locus YPR119W, strain clb2, stronger effect = lower value 0.951 | locus YPR141C, strain kar3, stronger effect = lower value 0.965 | locus YPR167C, strain met16, stronger effect = lower value 0.947 | strain wtn01, stronger effect = lower value 0.965
active: locus YAL013W, strain DEP1, stronger effect = lower value 0.847 | locus YDL074C, strain BRE1, stronger effect = lower value 0.617 | locus YDL134C, strain PPH21, stronger effect = lower value 0.8 | locus YDL192W, strain arf1, stronger effect = lower value 0.898 | locus YDR137W, strain rgp1, stronger effect = lower value 0.825 | locus YDR162C, strain NBP2, stronger effect = lower value 0.81 | locus YDR318W, strain mcm21, stronger effect = lower value 0.886 | locus YDR392W, strain spt3, stronger effect = lower value 0.542 | locus YDR502C, strain sam2, stronger effect = lower value 0.913 | locus YEL061C, strain CIN8, stronger effect = lower value 0.772 | locus YER155C, strain BEM2 (second series), stronger effect = lower value 0.807 | locus YER155C, strain BEM2, stronger effect = lower value 0.846 | locus YER167W, strain BCK2, stronger effect = lower value 0.781 | locus YGL086W, strain mad1, stronger effect = lower value 0.867 | locus YGL248W, strain PDE1, stronger effect = lower value 0.754 | locus YGR078C, strain PAC10, stronger effect = lower value 0.718 | locus YHR129C, strain ARP1, stronger effect = lower value 0.798 | locus YHR142W, strain chs7, stronger effect = lower value 0.867 | locus YIL066C, strain RNR3, stronger effect = lower value 0.601 | locus YJL129C, strain trk1, stronger effect = lower value 0.856 | locus YJL187C, strain SWE1 (second series), stronger effect = lower value 0.86 | locus YJR075W, strain HOC1, stronger effect = lower value 0.866 | locus YKL085W, strain MDH1 (second series), stronger effect = lower value 0.918 | locus YKL085W, strain MDH1, stronger effect = lower value 0.918 | locus YKR001C, strain vps1, stronger effect = lower value 0.834 | locus YLR039C, strain RIC1, stronger effect = lower value 0.628 | locus YLR262C, strain YPT6 (second series), stronger effect = lower value 0.816 | locus YLR320W, strain mms22, stronger effect = lower value 0.863 | locus YLR330W, strain CHS5, stronger effect = lower value 0.638 | locus YLR342W, strain FKS1 (second series), stronger effect = lower value 0.65 | locus YLR418C, strain cdc73, stronger effect = lower value 0.7 | locus YMR307W, strain GAS1, stronger effect = lower value 0.474 | locus YNL071W, strain lat1, stronger effect = lower value 0.853 | locus YNL233W, strain BNI4, stronger effect = lower value 0.723 | locus YNL307C, strain MCK1, stronger effect = lower value 0.536 | locus YOR184W, strain ser1, stronger effect = lower value 0.671 | locus YPL055C, strain LGE1, stronger effect = lower value 0.598 | locus YPL241C, strain CIN2, stronger effect = lower value 0.911 | locus YPR163C, strain tif3, stronger effect = lower value 0.794
